Pf apPOL inh = Pf-apPOL DNA polymerase inhibition; Recombinant Pf-apPOL, molecular beacon fluorescence, 1.5 h; inhibition, % at 10 µM; hit rate 0.25% among 210,000
mHTT CaM bind = disrupts binding of mutant huntingtin to calmodulin; P42858; AlphaScreen His-mHTT/GST-CaM binding, luminescence; inhibition, % at 15 µM; hit rate 3.6% among 190,000; AID 1671202
Large screens that a line does not name were inactive; ! = not confirmed by another sample. An excerpt weighted towards active compounds, which were near 3.5% of everything screened. Rule as the data show it: active = inhibition above about 50%; inactive = the rest.

COc1cc(OC)c(NC(=O)N2CCCC2c2cc(C)on2)cc1Cl (stereo unspecified)	none
O=C1CSC(c2cn(-c3ccccc3)nc2-c2cc3ccccc3oc2=O)N1CC1CCCO1 (stereo unspecified)	mHTT CaM bind 58
COc1ccc(O)c(C(=O)CC(=O)c2ccccc2C)c1	mHTT CaM bind 62.4
COc1ccccc1NC(=O)C1=C(C)Nc2nc3ccccc3n2C1c1cccnc1 (stereo unspecified)	none
Cc1cc(Cl)ccc1-n1c(CCC(=O)O)ccc1-c1cccs1	mHTT CaM bind 68.0
CCC(=O)NC(c1ccccc1Cl)c1ccc2cccnc2c1O (stereo unspecified)	mHTT CaM bind 100
Cc1cc(C)cc(C(=O)NC2CCc3[nH]c4ccc(Br)cc4c3C2)c1 (stereo unspecified)	none
O=S(=O)(NCc1ccc(F)cc1F)c1ccc(F)cc1F	none (no result: mHTT CaM bind)
Cc1ccc(OCCCCN(C)C)c(C(C)(C)C)c1	none
COc1ccccc1-n1cc(-c2ccccc2)nc1SCC(=O)Nc1ccc(F)cc1	mHTT CaM bind 57
CC(=O)NC1C(Oc2ccc(C(C)(C)C)cc2)OC2COC(c3ccco3)OC2C1O (stereo unspecified)	none
Cc1cccc(OCC(=O)Nc2ccc(Nc3ccccc3)cc2)c1	mHTT CaM bind 74
O=C(CC1Sc2ccccc2NC1=O)NCc1ccc(C(F)(F)F)cc1 (stereo unspecified)	none
COc1cccc(/C=C2\C(=O)NN(c3ccc(C)c(Cl)c3)C2=O)c1OCC#N	none
C=C1CCN([C@@H](CC(C)C)C(=O)NCc2ccc(Cl)c(Cl)c2)S(=O)(=O)c2ccccc21	mHTT CaM bind 99.0
CC1C(=O)N(Cc2cn(CCC3OCCO3)nn2)CCS(=O)(=O)N1Cc1ccc(-c2ccc(Cl)c(Cl)c2)cc1 (stereo unspecified)	mHTT CaM bind 95.5
COc1ccc([C@H]2C=C3CNS(=O)(=O)[C@H]3C[C@H]2OC(=O)c2ccc(Cl)cc2)cc1	mHTT CaM bind 60
Cc1ccccc1-n1[nH]c(C)c(C=Nc2ccc([N+](=O)[O-])cc2)c1=O	none
Cc1cccc(NC(=O)CC2Sc3ncccc3N(CC(C)C)C2=O)c1 (stereo unspecified)	none
O=C1CC(=C2C(=O)c3ccccc3C2=O)c2ccccc21	mHTT CaM bind 86 (no result: Pf apPOL inh)
OCCN(CCO)CC(O)C12CC3CC(CC(C3)C1)C2 (stereo unspecified)	none (no result: Pf apPOL inh)
CCn1c(N2CCCC(C(=O)NC3CCCCC3)C2)cc(=O)n(C)c1=O (stereo unspecified)	none
Cc1ccnc2c1ccc1cccnc12	mHTT CaM bind 100 (no result: Pf apPOL inh)
Cc1cc(C)nc(SCCCn2c(=O)[nH]c3ccccc32)n1	none
Cc1ccc(NC(=O)N2CCc3nc(-c4ccc(F)cc4)ncc3C2)cc1C	none
COc1cc(CNc2ccc(F)c(Cl)c2)c([N+](=O)[O-])cc1OC	mHTT CaM bind 62.4
COc1ccccc1NC(Nc1ccccc1OC)=C(/C=C(\Cl)[N+](=O)[O-])[N+](=O)[O-]	mHTT CaM bind 73
O=C(NCCCN1CCCC1=O)C1CCCN(c2cnn(Cc3ccccc3)c(=O)c2)C1 (stereo unspecified)	none
Cc1ccc(NC(=O)Cn2c(-c3ccccc3F)nc3ccccc3c2=O)cc1Cl	none
Cc1sc2ccn(C)c(=O)c2c1C(=O)N1CCN(c2ccc(Cl)cc2)CC1	mHTT CaM bind 70.1
CCCSc1nc2ccccc2n2nnnc12	none
O=c1/c(=C/c2ccccc2O)sc2n1CN(c1ccc(F)cc1)CN=2	none
COc1cccc(-n2nc(C(=O)N3CCCC3)c3ccccc3c2=O)c1	none
CCOc1ccccc1NC(=O)c1c(NCc2ccncc2)sc2c1CCCC2	mHTT CaM bind 53
COc1ccc(Br)cc1C(=O)Nc1cccc(-c2nc3ncccc3o2)c1	none
O=C(c1cc2cn(C3CCCC3)cc2s1)N1CCN(C2CCCCC2)CC1	mHTT CaM bind 73.4
COc1ccc(/C=C2\C(=O)NN(c3ccc(Cl)c(Cl)c3)C2=O)cc1	none
Oc1ccc(-c2nnc(N3CCOCC3)c3ccccc23)cc1	none
O[C@H]1CN(CC2CCCCC2)[C@@H](c2ccc(Cl)cc2)C[C@@H]1n1cc(-c2ccc(F)cc2)nn1	none
CC1=CC(=NS(=O)(=O)c2ccc(Br)cc2)C=C(C)C1=O	mHTT CaM bind 52
O=C1OC(c2ccccc2Cl)=N/C1=C\c1ccccc1	mHTT CaM bind 51
COc1cc(/C=C2\C(=O)NN(c3ccc(Cl)cc3)C2=O)cc(OC)c1O	none
O=C(c1cc([N+](=O)[O-])ccc1N1CCCC1)N1CCOCC1	none
CCCn1cc2c3c(cccc31)CN(C(=O)Nc1cc(OC)ccc1OC)CC2	mHTT CaM bind 72.7
Cc1cc2c(c(C)c1Br)C(c1ccc3c(c1)OCO3)CC(=O)O2 (stereo unspecified)	none
COc1cc(OC)c2ccc(=O)oc2c1C(CCN1CCOCC1)c1ccc(N(C)C)cc1 (stereo unspecified)	none
O=C1OC(c2ccccc2)=NC1=Cc1ccc(-c2cc(C(F)(F)F)cc(C(F)(F)F)c2)o1	none (no result: mHTT CaM bind)
c1ccc2c(CCc3ccncc3)c[nH]c2c1	none
Cc1ccc(CNC(=O)c2cc3n(n2)CCCN(Cc2cccc(C)c2)C3=O)cc1	none
CCOc1cc(CN2CCCC2c2cc(C(C)C)on2)ccc1O (stereo unspecified)	none
COc1ccc(N(CC(=O)NC2CC3CCC2C3)S(C)(=O)=O)cc1 (stereo unspecified)	none
Cc1cc2c(N3CCCC(C(=O)N4CCN(C5CCCCC5)CC4)C3)nccc2s1 (stereo unspecified)	none
O=C(Nc1ccc2c(c1)C(=O)NC2=O)c1cccs1	none
COc1cc(CN2CCCCCCC2)cc([N+](=O)[O-])c1O	none
O=C1c2cccnc2C(=O)N1Cc1ccc(Cl)cc1	none
O=c1cc(-c2ccccc2)oc2c(CN3CCCCC3)c(O)c(CN3CCCCC3)c(O)c12	none
O=C(CC1(O)C(=O)N(CCc2ccccc2)c2ccccc21)c1cccs1 (stereo unspecified)	none
Nc1ccc(S(N)(=O)=O)cc1	none (no result: Pf apPOL inh)
CCC/C=C/c1ccc(CN2C(C(C)C)C(=O)N(Cc3cn(Cc4ccco4)nn3)CCS2(=O)=O)cc1 (stereo unspecified)	mHTT CaM bind 57
CCc1ccc(S(=O)(=O)N2CCC(CN3CCC(C)CC3)CC2)cc1	none
COc1ccccc1C(=O)N1CCCC(c2ccnc(-c3ccccc3)n2)C1 (stereo unspecified)	none
COC[C@@H]1CCCN1c1ccc2c(c1)O[C@@H](COCc1ccccc1)CN([C@H](C)c1ccccc1)S2(=O)=O	none
COc1ccc(CN2CCc3nc(N4CCC(C)CC4)ncc3C2)c(OC)c1	mHTT CaM bind 74
CCOc1ccc(N2CN=c3s/c(=C\c4ccc(OC)c(OC)c4)c(=O)n3C2)cc1	none
Cn1nc(C(=O)NCc2ccccc2)c2c1CCN(C(=O)COc1ccc(Cl)cc1)C2	mHTT CaM bind 87
COc1ccc(-c2cn3c(C(=O)NCc4cccs4)csc3n2)cc1	none
COc1ccc(OC)c(NC(=O)c2cc(S(=O)(=O)NCCC3=CCCCC3)ccc2F)c1	none
COc1cccc2c1NC(c1ccc([N+](=O)[O-])cc1)C1CC=CC21 (stereo unspecified)	mHTT CaM bind 70.0
Cc1nn(-c2nc3ccccc3s2)c2c1C(c1ccccc1)CC(=O)N2 (stereo unspecified)	none
Cc1cc([N+](=O)[O-])ccc1NC(=O)C1CC(=O)OC12CCCCC2 (stereo unspecified)	none
Cc1ccc(NC(=O)Cc2nc(-c3ccccc3)n[nH]2)cc1F	none
Cc1csc(=NC(=O)c2ccccc2)n1Cc1ccco1	none
Cc1cc(O)cc(C)c1NC(=NS(=O)(=O)c1ccccc1)c1ccccc1	none
COc1cccc(C2C=C(c3ccc(Br)cc3)Nc3ncnn32)c1 (stereo unspecified)	none
Cc1ccc(OCC(=O)NCCC(O)C(C)(C)C)cc1 (stereo unspecified)	none
COCC(=O)N1CCc2cn(CC(C)C)c3cccc(c23)C1	mHTT CaM bind 76
COc1cccc(C(CC(=O)N2CCCC2)c2c[nH]c3ccccc23)c1 (stereo unspecified)	none
CC(C)COc1ccc2c(c1)c1c3n2CCNC3CCC1 (stereo unspecified)	none (no result: Pf apPOL inh)

Compound activity as filed in PubChem BioAssay.
